Target: PRUNE
Experiment: pooled miR-30 sensor sort-seq; sequence = guide strand
Conditions: shRNA
Note: reference of the scale not given here.

Sequence | sensor-assay potency score (higher = more potent)
TATAGATAGTCTTCTGGTCTTT | -0.453
TTCCTTGTCCACTTGCTCCCTG | 0.334
TTTCTTTCGAGAGACCTGGGTG | -0.0186
TTTATGAGAACAGTATACCAGA | -0.563
TAGAGGTCGGGACTCCTGCAGA | -0.699
TAATAGTATAACAAAATGCAAA | -1.31

Target: PSD4
Experiment: as above
Conditions: shRNA

Sequence | sensor-assay potency score (higher = more potent)
TTGCGCTTCACCTTGGCCGTGG | 0.0843
TAGCTAGCTTGTCTCCAGCTGG | -0.572
TTACCTCTCTATCCTCTCCAGT | -0.76
TTTTCTTCAAGGAACTTGGCTG | -0.084
TAAGGTGTGGAACATCTTCCAG | -1.04
TGCACGTAGGTCTCGTAGCGGG | -1.25
TTTCCCTTGGGCACTCTCCTGG | -0.299
AAGGTGTGGAACATCTTCCAGC | -0.755
TCTTCTTGCCGTCTGCATCTTG | -0.456
TCACTCTTTACTTCCTCGCCTG | -0.455
TTAAGCAGCATGATTGCACATG | -0.729

Target: PSG2
Experiment: as above
Conditions: shRNA

Sequence | sensor-assay potency score (higher = more potent)
TTCTTGTAGAAGCAGAGACTTT | -1.51
TAGAGGTTATCTCCTGAACGGT | -0.865
ACAAGTAGAGGTTATCTCCTGA | 0.66
TTGACTGTCAACGATGTGGAGC | -0.475
AAACCTATGAGTCATAGGGAGG | -1.86
TTTCTCGTCCACTATATGCAGG | -0.849
TAGAAGCAGAGACTTTGACTGT | -0.247
TTAAAAGTGATGCTGTGACCAG | -0.575
TAAAAGTGATGCTGTGACCAGG | -0.171
TTTCGGACAGCTGAAACCTATG | -1.61

Target: PSIP1
Experiment: as above
Conditions: shRNA

Sequence | sensor-assay potency score (higher = more potent)
TTGATTGTTTAGTTGCTGCCTG | 0.524
TTCATGGTCGGTATCTTCCTTT | -0.126
TTAGTCACATCCTCATTGCTGG | 0.128
TTAATCTCAGCATGTATCCTTT | 0.197
TTATACAACATTGTAGACTTTT | -0.451
TTAAGTTTTAGTGACTTCCTAA | -0.13
TTCAACATCAAACCTATGCTTA | 0.354
TTGAAAATATGCTACAACCATG | -1.01
TTGACTTGAAAATTTCACTTTT | -0.471
TTAGTTACTAGTGCCTGCCTAT | 0.32
TATCTATCTCCCATAAACCTTC | -0.586
